Results filed as inconclusive are left out. A call without a number means that no potency is given here. Active and inactive are the calls of the source. Calls come from the whole dose curve; as a rule, active = well fitted inhibition curve with a large enough effect in the repeat runs; inconclusive = weak or mixed curves; inactive = no such curve, though single readings can be large or run the other way.
Potency is the fitted concentration of half-maximal effect.

Sequence of Cytochrome P450 1A2 (Homo sapiens) (P05177 whole entry, looked up): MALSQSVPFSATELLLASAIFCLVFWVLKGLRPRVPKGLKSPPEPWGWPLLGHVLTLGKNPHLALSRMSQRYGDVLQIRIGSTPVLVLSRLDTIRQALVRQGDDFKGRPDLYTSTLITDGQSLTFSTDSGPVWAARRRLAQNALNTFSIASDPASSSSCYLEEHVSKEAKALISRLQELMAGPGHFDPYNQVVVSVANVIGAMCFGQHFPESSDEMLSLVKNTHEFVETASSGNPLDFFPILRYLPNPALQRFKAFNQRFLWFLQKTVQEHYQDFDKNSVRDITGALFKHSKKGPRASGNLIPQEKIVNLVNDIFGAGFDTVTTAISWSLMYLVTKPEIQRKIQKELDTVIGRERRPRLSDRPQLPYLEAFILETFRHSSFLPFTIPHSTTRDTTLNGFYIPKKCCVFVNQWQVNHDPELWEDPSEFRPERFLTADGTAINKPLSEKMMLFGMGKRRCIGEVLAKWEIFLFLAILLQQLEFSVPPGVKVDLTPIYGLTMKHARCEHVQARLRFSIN

In the assay the target is Cytochrome P450 1A2 (Homo sapiens) (UniProt P05177). Put plainly: Cytochrome P450 Family 1 Subfamily A Member 2 (CYP1A2) small molecule antagonists: luciferase reporter qHTS assay (AID 1671199). Note: nearly all actives have a fitted effect of over 50% in size. Conditions: P450-Glo CYP1A2 enzyme, luciferin luminescence, 1 h; series mostly up to 115 µM. An excerpt:
National Center for Advancing Translational Sciences [NCATS]
U.S. Environmental Protection Agency [EPA]
National Institutes of Environmental Health Sciences [NIEHS]
National Toxicology Program [NTP]
U.S. Food and Drug Administration [FDA]
Cytochrome P450 (CYP) enzymes are membrane-bound hemeproteins that play a key role in metabolism of drugs and xenobiotics. Evaluation of the effect of chemicals on CYP isozymes is useful to minimize the adverse drug reactions and toxicities in drug development process. Tox21 chemicals were tested for their effect on CYP enzyme activities by using P450-Glo (TM) screening systems (Promega Corporation, Madison, WI). These systems provide a luminescent method containing proluciferin substrates and are converted to luciferin products by CYP isozymes. The luciferin products formed are detected with a luciferin detection reagent, and the amount of light produced is proportional to CYP activity. P450-Glo (TM) CYP1A2 screening system (Catalog. No. V9770) was used to detect the compounds that interfere in CYP1A2 activity. The positive control compound used for CYP1A2 assay is furafylline (Sigma-Aldrich, St. Louis, MO).
Tox21 Assay Protocol Summary:
Two ul of enzyme-substrate mix was dispensed into medium binding white/solid 1536-well plates (Greiner Bio-One North America Inc., Monroe, NC) using a BioRaptr Flying Reagent Dispenser (FRD, Beckman Coulter, Brea, CA). Compounds dissolved in DMSO and positive control (furafyllline) were transferred to the assay plates at 23 nl using a Pintool station (Wako, San Diego, CA). The assay plates were incubated at room temperature for 10 min. Then 2 ul of NADPH regeneration solution was added to each well of the assay plates using an FRD and incubated at room temperature for 1 h. The reaction was stopped by adding 4 ul of detection reagent using an FRD and after 20 min incubation at room temperature the luminescence signal was measured using a ViewLux plate reader (Perkin Elmer, Shelton, CT). Data were expressed as relative luminescence units.
On the technique in general: Reporter assays use an easily measured gene product as a stand-in for the process of interest.
As to `CCN1CCN(C(=O)N[C@@H](C(=O)N[C@@H]2C(=O)N3[C@@H]2SC(C)(C)[C@H]3C(=O)O)c2ccccc2)C(=O)C1=O`, the Potency result was “inactive”.
Same read-out and setting: for `O=C1CCCc2c(O)cccc21` the value was 34.7 µM (active).
On to `Nc1cc(S(=O)(=O)O)ccc1O`, for which the Potency entry is “inactive”.
On the same count and under the same terms, for `N#Cc1cc(NC(=O)C(=O)O)c(Cl)c(NC(=O)C(=O)O)c1` the value was “inactive”; for `CC(C)(C)C(=O)CC(=O)C(C)(C)C`, “inactive”; for `CC1=C(O)C(=O)CO1`, “inactive”.
Still for that read-out and setting: for `CO/N=C(\C(=O)O)c1csc(NC(=O)CCl)n1` the value was “inactive”; for `CC(C)c1cc(C(C)C)cc(C(C)C)c1`, “inactive”.
On to `CCCCCCCCCCCCCCCC(=O)OC`, for which the activity change, negative = inhibition was -2.98% [at 23.6 µM] (inactive).
With `O=Cc1ccccc1S(=O)(=O)O`, the Potency result is “inactive”.
The same measure, in the same setting: for `CC(O)C(CO)C(C)O` (stereo not given) the value was 32.1 µM (active).
Same read-out and setting: for `COC(C)(C)CC(C)=O` the value was “inactive”.
Still for that read-out and setting: for `O=C(O)Cc1ccccc1Oc1ccc(Cl)cc1Cl` the value was “inactive”; for `CN1C(CCl)Nc2cc(Cl)c(S(N)(=O)=O)cc2S1(=O)=O` (stereo not given), “inactive”; for `C=CCOC(=O)CCCCCCCC`, 40.2 µM (active).
For `CC[N+](C)(CC)CC`, the Potency result was “inactive”.
Same read-out and setting: the same measure for `Cc1ccc(Br)cc1`: “inactive”; for `CCCCCC(CC)OC(=O)CCCOc1ccc(Cl)cc1Cl` (stereo not given): 35.5 µM (active); for `O=C(O)CCCCCCCCCC(=O)O`: “inactive”.
Same read-out and setting: for `CCCCCC(=O)CC` the value was “inactive”.
Still for that read-out and setting: the same measure for `Cc1ccc2cccnc2c1`: 39.6 µM (active).
As to `c1cc2ccc3ccc4ccc5cccc6c(c1)c2c3c4c56`, the Potency is 0.2 µM (active).
Turning to `CC(C)(C)C(=O)CCc1ccc(Cl)cc1`, the Potency is 22.4 µM (active).
Same read-out and setting: for `CC(=O)SC[C@@H](C)C(=O)N1CCC[C@H]1C(=O)N[C@@H](Cc1ccccc1)C(=O)O` the value was “inactive”.
As to `CCCc1ncc(C(=O)O)s1`, the Potency entry was “inactive”.
Consider `Cc1ccc(O)c(C(=O)c2ccccc2)c1`, for which the Potency is 1.43 µM (active).
Still for that read-out and setting: for `COCCCOc1cc(C[C@@H](C[C@H](N)[C@@H](O)C[C@H](C(=O)NCC(C)(C)C(N)=O)C(C)C)C(C)C)ccc1OC` the value was “inactive”; for `C=CCN(CC=C)CC=C`, “inactive”.
Still for that read-out and setting: the same measure for `Cc1cc(O)c(Cl)cc1C`: 25.2 µM (active).
Take `CCCCN(CCCC)CCCCCCN(CCCC)CCCC`: the Potency entry is “inactive”.
On to `CC(C)C(=O)Nc1cccc(C2CN3CCSC3=N2)c1` (stereo not given), for which the Potency entry is “inactive”.
Still for that read-out and setting: the same measure for `CC(=O)O[C@@H]1CC2C3CCc4cc(OC(=O)c5ccccc5)ccc4C3CCC2(C)[C@H]1OC(C)=O` (stereo not given in full): “inactive”; for `CCc1ccc(CC)cc1`: “inactive”.
Still for that read-out and setting: for `CC(CN1CC(=O)NC(=O)C1)N1CC(=O)NC(=O)C1` (stereo not given) the value was “inactive”.
Regarding `O=C(O)Cc1c(Cl)ccc(Cl)c1Cl`, the Potency was 25.2 µM (active).
On the same count and under the same terms, the same measure for `CC(=O)c1ccc2ccc3ccccc3c2c1`: 1.12 µM (active); for `CCCCCCC(O)CO` (stereo not given): “inactive”; for `C=CC(=O)CC`: “inactive”.
As for `CCCCCCCCCCCC(C)=O`, the Potency entry was “inactive”.
As for `CCCCCCCCCCCCCCCCN(C)C`, the activity change, negative = inhibition is -22.3% [at 10.5 µM] (inactive).

These data come from PubChem BioAssay (Tox21).
